Source: the supplement of paper PMC13380429
Unmarked numbers belong to inactive results.

Test system: Vero E6 infected with SARS-CoV-2
Experiment: inhibition of SARS-CoV-2 cytopathic effect; higher = more antiviral protection, active = above 15
Details: 48 h

SMILES | inhibition of SARS-CoV-2 cytopathic effect (1 nM) [%] | inhibition of SARS-CoV-2 cytopathic effect (8.33 nM) [%] | inhibition of SARS-CoV-2 cytopathic effect (100 nM) | inhibition of SARS-CoV-2 cytopathic effect (833.33 nM) | inhibition of SARS-CoV-2 cytopathic effect (10000 nM)
c1ccc([C@@H]2C[C@H]2NC2CCNCC2)cc1 | -2.71 | 1.14 | 0.53% | 1.44% | -2.6%
COc1ncc(-c2ccc3c(Nc4cc(Oc5cc(F)cc(F)c5)cc(C(=O)O)c4)c(S(=O)(=O)NC4CC4)cnc3c2)c(OC)n1 | 0.82 | 2.2 | 0.69% | 2.71% | 1.3%
FC(F)OC(F)(F)C(F)Cl (stereo not given) [enflurane] | 1.24 | 0.43 | 1.56% | -3.51% | -3.14%
CC(C)C[C@H](NC(=O)[C@H](Cc1ccccc1)NC(=O)c1cnccn1)B(O)O [bortezomib] | 1.7 | 11 | 32.8% (active) | 27.1% (active) | 12.7%
C[C@]12CC[C@H]3[C@@H](CC[C@@]45O[C@@H]4C(O)=C(C#N)C[C@]35C)[C@@H]1CC[C@@H]2O [trilostane] | 1.21 | -0.28 | -1.2% | 0.24% | 2.15%
CCN(CCCCOC(=O)c1ccc(OC)c(OC)c1)C(C)Cc1ccc(OC)cc1 (stereo not given) [mebeverine] | 1.37 | -1.75 | -0.83% | -1.35% | -3.11%
O=c1c(O)c(-c2ccc(O)c(O)c2)oc2cc(O)ccc12 [fisetin] | 0.55 | -1.12 | 0.7% | -0.95% | -1.68%
O=C1CC[C@@](c2ccccc2)(C2CCN(Cc3ccc(I)cc3)CC2)C(=O)N1 [iododexetimide] | 1.14 | -0.02 | -0.5% | -1.35% | -6.84%
Cc1cc2c(N3CCCC3)nc(N3CCCC3)nc2n1C | 1.39 | 5.02 | 4.75% | 3.21% | 3.47%
[O-][n+]1ccccc1[S-].[O-][n+]1ccccc1[S-].[Zn+2] [pyrithione-zinc] | 1.44 | 0.32 | 1.01% | 29.9% (active) | -21.9%
CCC(=O)c1cc(-c2ccc(Cl)cc2)n(-c2ccc(S(N)(=O)=O)cc2)c1C | -0.96 | -3.03 | 0.71% | -1.12% | 3.3%
O=C(NCc1ccc(Oc2ccccc2)cc1)c1nc(-c2cc(Br)c(O)c(Br)c2)no1 | -1.01 | -0.54 | 0% | 0.07% | 0.36%
COC(=O)[C@]12CCC(C)(C)C[C@H]1[C@H]1C(=O)C=C3[C@@]4(C)C=C(C#N)C(=O)C(C)(C)[C@@H]4CC[C@@]3(C)[C@]1(C)CC2 [Bardoxolone Methyl] | 2.85 | 3.94 | -1.03% | 33.7% (active) | -23.4%
CCCn1c(=O)c2nc(C34CC5CC(CC3C5)C4)[nH]c2n(CCC)c1=O | 1.22 | -0.55 | 2.44% | 2.31% | 1.25%
Cc1cc(/C=C2\SC(=O)N(c3ccccc3)C2=O)c(C)n1-c1cccnc1 | 2.97 | -0.28 | 1.31% | 1.52% | 2.29%
Cc1cc(C(=O)Nc2cccc(C(=O)Nc3cccc(C(F)(F)F)c3)c2)on1 | 0.37 | 3.92 | -2.18% | -1.26% | -3.26%
CN/C(=N\c1ccc(C2=NNC(=O)CC2C)cc1)NC#N (stereo not given) [siguazodan] | 1.52 | 1.14 | -0.26% | 1.67% | -1.34%
CONC(=N)c1ccc(-c2ccc(-c3ccc(C(=N)NOC)cc3)o2)cc1 [pafuramidine] | -0.94 | 1.16 | -0.24% | 0.72% | 2.7%
O=C(O)c1ccccc1C(=O)Nc1ccc(-c2ccccc2)cc1 [kartogenin] | 3.34 | 2.53 | 0.87% | 1.12% | 1.02%
Oc1ccc(C2(c3ccccc3F)CCC(F)(F)CC2)cc1 | 1.54 | -0.41 | -0.21% | -1.05% | 0%

SMILES | inhibition of SARS-CoV-2 cytopathic effect (1 nM) [%] | inhibition of SARS-CoV-2 cytopathic effect (8.33 nM) [%] | inhibition of SARS-CoV-2 cytopathic effect (100 nM) | inhibition of SARS-CoV-2 cytopathic effect (833.33 nM) | inhibition of SARS-CoV-2 cytopathic effect (10000 nM)
C[C@]12CC[C@@H]3c4ccc(O)cc4CC[C@H]3[C@@H]1C[C@@H](O)[C@@H]2O [estriol] | 2.04 | 1.38 | -1.95% | -1.63% | -0.19%
CO[C@H]1C[C@@H]2CC[C@@H](C)[C@@](O)(O2)C(=O)C(=O)N2CCCC[C@H]2C(=O)O[C@H]([C@H](C)C[C@@H]2CC[C@H](n3cnnn3)[C@H](OC)C2)CC(=O)[C@H](C)/C=C(\C)[C@@H](O)[C@@H](OC)C(=O)[C@H](C)C[C@H](C)/C=C/C=C/C=C/1C [zotarolimus] | -1.51 | -2.41 | -1.68% | -2.21% | 1.71%
O=C1C[C@@H](c2ccc(O)cc2)Oc2cc(O)ccc21 | -0.59 | 2.87 | 2.13% | 1.65% | 12%
CCc1cccc(CC)c1NC(=O)N1Cc2[nH]nc(NC(=O)c3ccc(N4CCN(C)CC4)cc3)c2C1 | -4.07 | 1.98 | 1.34% | 1.38% | -0.02%
Cc1nn(C)c2nc(NNC(=O)Nc3cc(Cl)nc(Cl)c3)cc(C(C)C)c12 | -4.74 | -3.45 | -2.8% | -1.22% | 1.05%
Sc1ncnc2nc[nH]c12 [mercaptopurine] | -0.65 | 1.59 | 2.14% | 1.92% | 0.56%
Cc1cc(-c2nc(C(=O)Nc3cn(C4CCOCC4)nc3C(N)=O)co2)ccn1 | -2.34 | -3.32 | -0.57% | -4.01% | -5.6%
Nc1nccc2c1ncn2[C@@H]1O[C@H](CO)[C@@H](O)[C@@H]1O [3-deazaadenosine] | -0.84 | -2 | -2.27% | -0.63% | -2.6%
Cc1c(C(=O)NCCCO)cnn1-c1nc(-c2cccc(C(F)(F)F)c2)cs1 | 2.55 | 3.83 | 3.4% | 5.36% | -0.86%
N#CC(C#N)=Cc1ccc(O)c(O)c1 [tyrphostin-AG-18] | 2.32 | 2.46 | 0.83% | 0.73% | 0.85%
O=C1C=C2C=C[C@@H]3C[C@@]2(O1)[C@H]1CCCCN31 [securinine] | 0.7 | 3.64 | 2.11% | 7.21% | 18.4% (active)
CCOC(=O)Nc1ccc2c(c1)N(C(=O)CCN(CC)CC)c1ccccc1S2 [ethacizin] | -5.42 | -5.11 | -2.38% | -1.38% | 2.9%
Nc1ncnc2nc(-c3ccc(N4CCOCC4)nc3)cc(-c3cccc(Br)c3)c12 | -0.77 | -1.24 | -5% | -0.05% | -1.01%
O=C(O)Cc1cccnc1C(=O)O [homoquinolinic-acid] | 3.71 | -1.17 | -11.5% | 1.81% | 1.14%
C/C=C1\[C@H]2C=C(C)C[C@]1(N)c1ccc(=O)[nH]c1C2 [(-)-Huperzine A] | 0.37 | 2.1 | 0.96% | -0.65% | -0.5%
COc1cc(C=O)ccc1O [vanillin] | 1.74 | 0.89 | 1.04% | -1.54% | -2.8%
C[C@@H]1CN(CC(=O)Nc2ccc3c(c2)Cc2cccc(-c4cc(=O)cc(N5CCOCC5)o4)c2S3)C[C@H](C)O1 | -2.04 | 0.24 | 2.16% | 2.87% | 35.7% (active)
CNC(=O)c1ccccc1Nc1cc(Nc2ccc(N3CCOCC3)cc2OC)ncc1C(F)(F)F | 0.1 | -1.1 | -2.99% | -4.38% | -3.64%
Cc1cc(Nc2cc(CN3CCOCC3)c3nc(C)c(Cc4ccc(Cl)cc4F)n3n2)n[nH]1 | -0.17 | 1 | -1.28% | -6.68% | -11.6%
O=c1c(-c2ccc(O)cc2)coc2cc(O)ccc12 [daidzein] | 0.46 | 0.3 | 0.05% | -0.66% | -1.03%
